Data on 26 compounds can be found in PubChem BioAssay.

Structures are written as SMILES. Calls of active or inactive are those of the source.

This assay is described as follows: forskolin-driven CRE-LacZ activity in PC12 – cell-based, CRE-LacZ reporter, forskolin-stimulated, primary screen (AID 1146).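 Also: PC12 cells with 6xCRE LacZ reporter stimulated by forskolin 10 µM; beta-galactosidase reporter signal reflecting CREB driven transcription.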 Particulars: luminescence, 4.5 h, higher = more signal, called active from +8 up or from −8 down.
Take `O=C1[C@H]2[C@H]3[C@H](O)[C@H](O)CC(=NOC[C@@H](O)COCc4ccco4)[C@H]3CC[C@H]2C(=O)N1c1cccc(Oc2ccccc2)c1`: the z-score was 0.452 (inactive).
Next, `CS(=O)(=O)CCOC(=O)C1=CC(CCCO)=CC(c2cccs2)N(Cc2cccc(OC(F)(F)F)c2)C=C1C(=O)OCCS(C)(=O)=O` (stereo unspecified): 0.706 (inactive).
Next, `CC(CCC(=O)OC[C@H]1O[C@H](C#Cc2ccccc2)C=C[C@@H]1Oc1ccc(C)cc1)=NO[C@@H](C)c1cn([C@H](CO)Cc2ccccc2)nn1`: 0.0061 (inactive).
The value for `COc1ccc(O[C@H]2C=C[C@@H](c3ccccc3)O[C@@H]2COC(=O)CCC(C)=NO[C@@H](C)c2cc(-c3c(C)cc(C)cc3C)no2)cc1` was 0.65 (inactive).
Consider `CC(C)[C@@H](OCc1ccccc1)[C@H](C)C=NO[C@H](C)c1cn([C@H](CO)Cc2ccccc2)nn1`, for which the z-score was -0.437 (inactive).
The value for `COc1cccc([C@H]2Oc3ccc(OC)cc3C(=NOC(C)CN3CCCc4nc(C)c(C)cc43)[C@@H]2O)c1` (stereo partly specified) was -0.0145 (inactive).
Take `O=C1C[C@@H](O)[C@@H](O)[C@@H]2[C@@H]3C(=O)N(C4CCCCC4)C(=O)[C@@H]3CC[C@H]12`: the z-score is -0.444 (inactive).
Next, `COc1ccc([Si](C)(C)[C@H]2[C@H](CC(=O)N3CCC[C@H]3CO)O[C@@]3(C(=O)N(Cc4cccc(N5C(=O)COc6ccccc65)c4)c4ccccc43)[C@@H]2C)cc1`: -1.22 (inactive); `CC(C)NC(=O)[C@@]1(c2ccc([N+](=O)[O-])cc2)CC(=O)N(CC23CC4CC(CC(C4)C2)C3)[C@@H]1c1ccc(CO)cc1I`: 0.0456 (inactive); `C=CCOC(=O)[C@H]1[C@@H]2C(=O)O[C@@H](c3ccccc3)[C@@H](c3ccccc3)N2[C@@H](c2ccc(OCCOC(=O)[C@H]3C[C@H]4C(=O)N5CCC[C@H]5C(=O)N4[C@H]3c3cccc(OCCO)c3)cc2)[C@]12C(=O)Nc1ccc(I)cc12`: 0.437 (inactive).
The value for `CC(C)CN1CCc2nc(-c3ccccc3)c3c(c2CC1)CO[C@@H](C)C3` was -1.26 (inactive); that for `CC(C)OC(=O)C=C1C[C@@H](c2ccc(C#N)cc2)O[C@@H](c2ccc(C#N)cc2)O1` was 0.421 (inactive).
Regarding `C=CC[C@@H]1C=C[C@H](ON=C[C@@H](OC)[C@H](C)C=CCC(=O)OC)[C@@H](CO)O1`, the z-score is -0.385 (inactive).
The value for `CN1C(=O)C2C(C1=O)C1C=C(CCCO)C2C(c2ccc(CN3CCCC3)cc2)N1C` (stereo unspecified) was -0.436 (inactive).
For the compound `COCC(=C=CC[C@@H](O)c1ccccc1OCCO)CCO`, the z-score is -0.732 (inactive).
The value for `COCCOC(=O)N1C(=O)[C@@]2(c3cc(C#CCNC(N)=O)ccc31)[C@H](c1ccc(O)cc1)N1[C@H](c3ccccc3)[C@H](c3ccccc3)OC(=O)[C@H]1[C@@H]2C(=O)N1CCCCCCC1` was 0.357 (inactive); that for `C=C(/C(=C/C[C@H](OC(=O)c1ccncc1)c1ccc(OCCO)cc1)c1cnc2ccccc2c1)C(C)C` was -0.429 (inactive); that for `Cc1cc2c(c(=O)o1)[C@H](O)[C@H]1O[C@H]1C2=O` was 2.18 (inactive).
For the compound `COC(=O)[C@@H]1CC[C@H](C)[C@@H](c2ccc(C)cc2)N1C(=O)c1ccc(C=NOC[C@@H](O)COCc2ccco2)cc1`, the z-score was -0.309 (inactive).
Next, `CO[C@@H]1COC(=O)[C@H](C)NC(=O)[C@@H](C)COC(=O)CCC[C@H]1C`: 0.396 (inactive); `CC(C)c1ccc(NN2C(C(O)c3ccc4c(c3)OCO4)C=CC3C(=O)N(c4ccccc4)C(=O)C32)cc1` (stereo unspecified): -0.0824 (inactive).
Turning to `CCOC(=O)[C@H](Cc1ccccc1)NC(=O)CCC1CC(OC(=O)NCc2ccc3c(c2)OCO3)CC2(CCCC(COC(=O)NCc3ccccc3)O2)O1` (stereo partly specified), the z-score was 0.807 (inactive).
The value for `CC(C)(C)OC(=O)CC[C@]1(C(=O)NCc2ccccc2)N=C(c2ccc(OCCCO)cc2)O[C@H]1c1ccccc1` was -1.23 (inactive); that for `Cc1ccc(C2CC=C(C(=O)O)CN2S(=O)(=O)c2ccc(C)cc2)cc1` (stereo unspecified) was 0.707 (inactive); that for `CC[C@@H](c1ccccc1)n1c(=O)n2n(c1=O)[C@H]1[C@H](O)[C@@H]3O[C@@H]3C(=NOCC=C(C)CCC=C(C)C)[C@H]1CC2` was 0.889 (inactive).
On to `CC(CCC(=O)OC[C@H]1O[C@H](C#Cc2ccccc2)C=C[C@@H]1Oc1ccc(C)cc1)=NOC[C@@H](O)COCc1ccco1`, for which the z-score was 1.9 (inactive).
